A selection: hits, their analogues and other compounds. The true share with any hit is near 5.2%.
SKN-1 block: C. elegans SKN-1 inhibition. C. elegans VP596 Pgst-4::GFP/RFP ratio, acrylamide-induced, 24 h. AID 624304. inhibition, % at 21.8 µM. actives 0.49% (n = 360,000);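 active means interference check ratio from 0.5 to 1.5 plus GFP to RFP signal ratio inhibition reaching or exceeding a fixed threshold, cut at about 30% in these data, passing the limit was not always enough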
Vif inh: inhibitors of HIV Vif | HEK293T cells, Vif self-association by quenched fluorescence, imaging, 24 h | actives 0.35% (n = 340,000) | inhibition, % at 7.49 µM; in the data active means inhibition above about 50%, passing the limit was not always enough
NR3A LBD binder: NR3A (human) ligand-binding domain modulation; NR3A LBD differential scanning fluorimetry, Tm shift; 0% = protein alone, 100% = glycine-bound protein; AID 1259313; actives 2.5% (n = 340,000); Tm shift relative to glycine control, % at 25 µM;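 active means melting temperature shift of at least 10% of the positive control shift, at one fixed dose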
esBAF inh: SWI/SNF esBAF complex inhibition | mouse ES cells, Bmi1-luciferase knock-in reporter, 24 h; 100% = twice the neutral-well signal | actives 2% (n = 350,000) | reporter increase, % at 12.5 µM; in the data active means activation above about 40%;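 further: 0% = median of the plate's neutral control wells and 100% = double that signal; a rise in the Bmi1 reporter signal indicates esBAF inhibition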
SMARCA2 activ: activators of SMARCA2 function | MG213 cells, MMTV-luciferase reporter, dexamethasone, overnight | activation, % at 9.1 µM | actives 1% (n = 370,000) | AID 652017; in the data active means activation above about 7.8%;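 further: 0% = vehicle wells and 100% = reference activator wells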
NadD block: NadD (S. aureus) enzyme inhibition; purified NadD enzyme, colorimetric absorbance read-out; inhibition, % at 20 µM; actives 0.78% (n = 360,000); AID 602399; in the data active means inhibition above about 26%
* hit, by the source's call; . = no result given.

SMILES	SKN-1 block	Vif inh	NR3A LBD binder	esBAF inh	SMARCA2 activ	NadD block
CN1CCN(Cn2cc(/C=C/C(=O)c3ccccc3)c3ccccc32)CC1	12	-2	26*	62*	.	-13
COc1ccccc1NC(=O)N1C[C@@H](O)COC[C@@H]2O[C@H](CC(=O)NCCc3ccncc3)CC[C@H]21	.	.	.	1	.	.
c1cncc(-c2nc3ccccc3[nH]2)c1	-4	1	2	.	-2	4
CCOC(=O)c1c(C)oc2c1c1c(c3ccccc32)OCN(Cc2cccnc2)C1	-2	2	-2	74*	.	-5
ON=C1c2ccccc2-c2ccccc21	-1	5	0	6	-1	-5
O=C(C1=NN[C@@H]2C(=O)N(c3cccc(F)c3)C(=O)[C@H]12)C(c1ccccc1)c1ccccc1	8	16	-3	.	-4	10
O=C(C[C@@H]1C=C[C@H](NC(=O)C2CCC2)[C@H](CO)O1)NCCCN1CCOCC1	.	.	.	-6	.	.
Cc1ccc(S(=O)(=O)N[C@@H]2CC[C@@H](CC(=O)NCCCN(C)C)O[C@H]2CO)cc1	.	.	.	-5	.	.
Cc1ccc(S(=O)(=O)NN=C2CCC(C(C)(C)C)CC2)cc1[N+](=O)[O-] (stereo not given)	-11	-6	-1	.	.	3
COc1cc(/C=C/C(=O)OCC(=O)Nc2ccccc2Sc2ccc(Cl)cc2)ccc1O	-6	-18	15*	-5	-6	-7
Cc1ccnc(NC(=O)CCC2CCCCC2)c1	-3	21	-1	49*	5	2
Cc1cc(O)c(C(=O)/C=C/c2ccc(Cl)cc2)c(=O)o1	2	-10	-3	30	1	15
CO[C@@H]1CN(C)C(=O)c2ccc(NC(C)=O)cc2OC[C@H](C)N(C(=O)c2ccccc2F)C[C@@H]1C	.	.	.	4	.	.
C[C@@H]1CCCCO[C@H](CN(C)C(=O)CCC(F)(F)F)[C@@H](C)CN([C@H](C)CO)C(=O)c2cc(NS(=O)(=O)c3ccccc3)ccc2O1	.	.	.	-2	.	.
CCc1sc(N(C(=O)Cc2ccccc2)c2cccc(F)c2)nc1-c1ccc(C)cc1	44*	-9	1	3	1	-1
CN(C)S(=O)(=O)c1ccc(-c2csc(N/N=C/c3ccc(O)cc3)n2)cc1	2	-4	23*	-76	-8	38*
CC(=O)N1[C@H](CO)[C@H]2c3ccccc3N(S(=O)(=O)c3ccc(F)cc3)C[C@H]21	.	.	.	-4	.	.
O=C(Nc1ccccc1F)N[C@@H]1CC[C@H](CCNS(=O)(=O)c2ccc(Cl)cc2)O[C@@H]1CO	.	.	.	8	.	.
COc1ccc(/C(N)=C/C(=O)C(C)(C)C)cc1	9	-4	-1	58*	3	8
O=S(=O)(Nc1ccc(-c2csc(-c3ccccc3)n2)cc1)c1ccc(F)cc1	2	3	22*	.	1	3
COc1cccc(C(=O)Nc2cccc(C(C)=O)c2)c1	8	-15	1	52*	0	-3
NS(=O)(=O)c1ccc(N=Nc2c(-c3ccccc3)[nH]n(-c3nc(-c4ccccc4)cs3)c2=O)cc1	2	6	26*	.	0	37*
CC(C)CC(=O)NC(=S)Nc1ccc(Cl)cn1	15	-3	-2	49*	4	0
O=C(Nc1ccc(F)c(Cl)c1)c1csc(COCCO)n1	3	1	.	51*	2	0
CCn1c(SCC(=O)c2ccc(C)cc2)nnc1-c1ccoc1C	1	6	-1	88*	2	-3
SMILES	SKN-1 block	Vif inh	NR3A LBD binder	esBAF inh	SMARCA2 activ	NadD block
COc1ccc(C(=O)c2ccc(-c3ccc(OC)cc3)nc2)cc1	3	-3	-1	6	-2	4
CCCNC(=O)Nc1ccc2c(c1)OC[C@@H](C)N(Cc1ccncc1)C[C@@H](C)[C@@H](OC)CN(C)C2=O	.	.	.	15	.	.
O=C(O)C/C(=C\c1cc(Br)cs1)c1nc2ccccc2o1	8	13	-1	83*	6	4
C[C@H]1CN([C@@H](C)CO)C(=O)c2cc(NC(=O)Nc3ccc4c(c3)OCO4)ccc2O[C@H]1CN(C)Cc1ccc(-c2ccccc2)cc1	.	.	.	3	.	.
O=C(Nc1ccc(Cl)cc1)c1nc[nH]c1C(=O)NCc1ccccc1	4	2	24*	0	-1	0
Cc1ccccc1OCC(O)Cn1nnc2ccccc21 (stereo not given)	26	-1	3	65*	2	2
CCOC(=O)c1cnc(-n2nc(C)cc2C)nc1N(C)C	5	1	1	44*	2	-2
Cc1ccc2nc(/C(C#N)=C/c3ccc(O)c(O)c3)[nH]c2c1	-8	20	19*	17	3	7
CN(C)CCCNC(=O)[C@H]1[C@H](CO)[C@H]2Cn3c(ccc(-c4cccc(F)c4)c3=O)[C@H]2N1C	.	.	.	0	.	.
O=C(CCN1C(=O)C2CC=CCC2C1=O)Nc1ccccc1Cl (stereo not given)	1	-4	-1	-5	-1	-1
O=C1S/C(=C\c2ccc(O)c([N+](=O)[O-])c2)C(=O)N1c1ccccc1Cl	-1	-14	2	.	-3	-3
CCC1CCCCN1C(=O)CSc1nnc(-c2ccc(Cl)cc2)o1 (stereo not given)	12	-5	-1	23	1	-3
Cc1ccc(C(=O)N/N=C\c2cccn2C)cn1	-16	10	-6	.	0	1
Cn1nnnc1Sc1ncnc2scc(-c3ccc([N+](=O)[O-])cc3)c12	9	-5	13*	-30	-7	-2
CC1CCCN(C(=O)c2ccncc2)C1 (stereo not given)	35*	.	0	-2	-1	-2
CC(C)NC(=O)Nc1ccc2c(c1)C(=O)N([C@@H](C)CO)C[C@H](C)[C@H](CN(C)Cc1ccc(C(=O)O)cc1)O2	.	.	.	-5	.	.
S=C(Nc1cccc2ccccc12)Nc1cccc2ccccc12	23	-5	-9	9	4	5
Cc1ccc(NC(=O)CCNC(=O)c2ccc(Cl)cc2)nc1	8	-5	0	38	3	-4
COc1cc(/C=C2/SC(=S)N(Cc3ccccc3)C2=O)ccc1O	3	8	20*	16	2	-3
Nc1[nH]n(-c2ccccc2)c(=O)c1N=Nc1ccc2c(c1)OCCO2	-7	-5	6	-7	3	-8
C[C@H](CO)N1C[C@H](C)[C@H](CN(C)S(C)(=O)=O)OCCCC[C@H](C)Oc2ccc(NS(C)(=O)=O)cc2C1=O	.	.	.	4	.	.
COc1ccc(NC(=O)Nc2cccc3c2O[C@@H](CN(C)Cc2ccc4c(c2)OCO4)[C@@H](C)CN([C@H](C)CO)C3=O)cc1	.	.	.	0	.	.
CC(/C=C1\SC(=S)N(NC(=O)c2ccncc2)C1=O)=C\c1ccccc1	7	-3	20*	-2	0	20
CC(=O)c1sc(Nc2ccc3c(c2)OCO3)nc1C	8	-5	.	47*	-3	1

Compound activity: PubChem BioAssay, several laboratories
